Molecules are shown by their SMILES. Several values for one entry are separate records, joined by “and”; a condition that tells them apart may be missing. Identical values can stand only once. The campaign covered roughly 350,000 compounds. About 9,900 (2.8%) were called active. Roughly 15% stayed inconclusive and do not appear here. Calls come from the whole dose curve; as a rule, active = well fitted activation curve with a large enough effect; inconclusive = small, poorly fitted or top-dose-only effect; inactive = no such curve, though single readings can be large or run the other way. The entries come from a sample that favours actives as a whole. Where a call stands in place of a potency, no number is given. Some compounds were tested as several samples or in several runs, with calls that do not always agree.
Potency is the fitted concentration of half-maximal effect.

A short description of this assay: A quantitative high throughput screen for small molecules that induce DNA re-replication in MCF 10a normal breast cells. Note: nearly all actives have a fitted effect of over 50% in size. The conditions noted are these: MCF 10A DNA re-replication, Hoechst nuclear intensity, 48 h; series mostly up to 46.1 µM.
`c1ccc(COc2ccccc2CNCc2cccnc2)cc1`: the Potency entry is “inactive”.

As for `COc1ccc(S(=O)(=O)N2CCOC2CNC(=O)C(=O)NCc2ccncc2)cc1OC` (stereo not drawn), the Potency entry was “inactive”.

For the compound `COc1ccc(OCCCON2C(=O)c3ccccc3C2=O)cc1`, the Potency entry was “inactive”.

For the compound `CN(C)C(=O)CCc1ccc2c3c([nH]c2c1)[C@]1(CCc2ccccc2)[C@@H](C(=O)N2CCCCC2)C[C@H](CC(=O)NCCC2=CCCCC2)C(=O)N1CC3`, the Potency entry is “inactive”.

Turning to `COc1ccccc1NS(=O)(=O)c1ccc(C)c(C(=O)NNC(=O)c2csc(N3CCOCC3)n2)c1`, the Potency entry is “inactive”.

With `CN1CCN(CC(O)COCc2ccc3c(c2)OCO3)CC1` (stereo not drawn), the Potency was 20.6 µM (active).

Take `O=C(CC(O)(C(F)(F)F)C(F)(F)F)Nc1ccc(Cl)c(Cl)c1`: the Potency is 5.8 µM (active).

Regarding `Cc1cc(N2C(=O)C(O)=C(C(=O)c3ccc(C)o3)C2c2ccc(OCc3ccccc3)cc2)no1` (stereo not drawn), the Potency is 20.6 µM (active).

On to `Cc1cccc2c1N(CC(=O)OC(C)C)C(=O)C2=O`, for which the Potency entry was “inactive”.

For the compound `O=C(O)c1ccc(N/N=C/c2ccc3ncccc3c2)cc1`, the Potency entry is “inactive”.

`O=C(NCCc1ccccc1)C1CCN(S(=O)(=O)c2ccc(Br)s2)CC1`: the Potency result was “inactive”.

Regarding `Cc1ccc(C(C)C)cc1OCCN1CCCC1`, the Potency result was “inactive”.

Take `Nc1nonc1-n1nnc(C(=O)N/N=C/c2ccccc2O)c1CN1CCCC1`: the Potency entry was “inactive”.

For the compound `CCC(=O)c1ccc(OCC(=O)N(CC)CC2COc3ccccc3O2)cc1` (stereo not drawn), the Potency result was “inactive”.

As to `CCOc1ccc(S(=O)(=O)N2CCN(C(=O)c3oc4ccccc4c3C)CC2)cc1`, the Potency result was “inactive”.

Consider `COC(=O)c1sc(N2CCN(Cc3ccccc3)CC2)nc1N`, for which the Potency entry was “inactive”.

In the case of `CCN(/N=C/c1ccc(N(C)C)cc1)c1nc2ccccc2[nH]1`, the Potency is 5.8 µM (active).

With `COc1ccc(OC)c(Cc2cnc3nc(N)nc(N)c3c2C)c1`, the Potency result was “inactive”.

On to `CNC(=S)NNC(=O)c1oc2nc(-c3ccccc3)cc(-c3ccco3)c2c1N`, for which the Potency entry was “inactive”.

Regarding `CCn1nc(C(=O)Nc2ccc(N3CCOCC3)cc2)c2ccccc2c1=O`, the Potency entry is “inactive”.

As for `CN(C)CCCNC(=O)/C=C/c1ccc(OCc2c(F)cccc2Cl)cc1`, the Potency is 23.1 µM (active).

With `COc1cccc(CC(=NO)c2cccc(OC)c2)c1`, the Potency result was “inactive”.

In the case of `O=C1C=CN2CCCC2CC1` (stereo not drawn), the Potency entry is “inactive”.

Consider `NNC(=O)c1oc2nc(-c3ccccc3)cc(-c3ccco3)c2c1N`, for which the Potency is 20.6 µM (active).

For the compound `CN(C(=O)c1cccc(NC(=O)C2CCN(C(=O)OC(C)(C)C)CC2)c1)C1CCC1`, the Potency result is “inactive”.

On to `CC(=O)Oc1ccccc1C1=NN(C(C)=O)C(c2ccccc2)C1` (stereo not drawn), for which the Potency entry is “inactive”.

Turning to `Cc1ccc(O)c(NC(=O)COc2cc(C)ccc2C)c1`, the Potency result was “inactive”.

In the case of `Cc1ccc(C(=O)NCCNC(=O)c2cnccn2)cc1`, the Potency entry is “inactive”.

In the case of `Cc1cc(NC(=O)CSc2nnc(-c3ccco3)n2N)no1`, the Potency entry was “inactive”.

For `CN(C)CCCN(C(=O)COc1ccccc1)c1nc2c(Cl)cccc2s1`, the Potency entry was “inactive”.

As for `Cc1cccc(-c2nc3ccccc3c(=O)n2NC(=O)Cc2ccc(Cl)cc2)c1`, the Potency result is “inactive”.

Take `COc1ccc(NS(=O)(=O)c2cccc(C(=O)NCCc3ccc(S(N)(=O)=O)cc3)c2)cc1`: the Potency entry is “inactive”.

Turning to `O=[N+]([O-])c1cccc(C=NN=Cc2ccccc2O)c1`, the Potency result was “inactive”.

On to `N#CC1(Nc2ccc(-c3ccc(Cl)cc3)cc2)CCCC1`, for which the Potency entry is “inactive”.

On to `Cc1ccc(S(=O)(=O)N2[C@@H](c3ccccc3F)C(C(=O)O)=CC[C@H]2c2ccc(Cl)cc2)cc1`, for which the Potency was 7.31 µM (active).

Consider `CCC1(C)NC(=O)N(CC(=O)N2CCN(c3cccc(Cl)c3)CC2)C1=O` (stereo not drawn), for which the Potency result was “inactive”.

Regarding `CC(C)C[C@H]1CN([C@@H](CC(C)C)CN2CCC[C@@H]2CN2C(=O)C(=O)NC[C@@H]2Cc2ccccc2)C(=O)C(=O)N1CCc1ccccc1`, the Potency entry is “inactive”.

As to `COc1ccc(Nc2cc(C)nc(-n3nc(C)cc3C)n2)cc1`, the Potency is 2.06 µM (active).

Turning to `O=C(CSc1cccc[n+]1[O-])c1ccc(Cl)cc1`, the Potency entry is “inactive”.

As for `C=C1CCC(N(O)c2cc(C)on2)C(=C)CCC2C1CC2(C)C` (stereo not drawn), the Potency result was “inactive”.

Consider `O=C(Nc1c[nH]c(=O)[nH]c1=O)OCc1ccccc1`, for which the Potency result is “inactive”.

As for `OC(c1nc2ccc(F)cc2[nH]1)C(O)c1nc2ccc(F)cc2[nH]1` (stereo not drawn), the Potency entry is “inactive”.

On to `CC(=O)Nc1ccc(SC[C@H](Cc2ccccc2)N2CC[C@@H](C)CCC2=O)cc1`, for which the Potency result is “inactive”.

On to `Cc1cc(=O)n2[nH]c(-c3cccc(Cl)c3)cc2n1`, for which the Potency result was “inactive”.

As to `Cc1nc(N2CCOCC2)nc2c1CCCC2`, the Potency result was “inactive”.

With `CCOc1ccc(S(=O)(=O)N2CCC(C(=O)NCC(=O)Nc3cccc(Cl)c3C)CC2)cc1`, the Potency result is “inactive”.

`S=C(Nc1cccc(Cl)c1)Nc1ccc2cn[nH]c2c1`: the Potency entry is “inactive”.

Regarding `CC[C@]12c3[nH]c4cc(CCC(=O)N(C)C)ccc4c3CCN1C(=O)[C@@H](CC(=O)NCC13CC4CC(CC(C4)C1)C3)C[C@@H]2C(=O)N1CCN(C(=O)C2CC2)CC1`, the Potency result is “inactive”.

As to `O=c1[nH]c2c(c(=O)n1-c1ccccc1)CCO2`, the Potency entry is “inactive”.

In the case of `CSc1nc(N(C)NC(=O)c2cccc(C)c2)c2ccccc2n1`, the Potency was 0.231 µM (active).

With `O=C(/C=C/c1cn(-c2ccccc2)nc1-c1ccc2c(c1)OCCO2)NCCCN1CCOCC1`, the Potency entry is “inactive”.

As for `CC(CNC(=O)Cn1cnc2c(OCc3ccccc3)ncnc21)c1ccccc1` (stereo not drawn), the Potency result was “inactive”.

`O=C(Nc1cccc(F)c1)c1cc(-c2ccco2)nc2ccccc12`: the Potency entry is “inactive”.

Regarding `Cc1ccc(S(=O)(=O)N2[C@@H](c3cccc4ccccc34)C(C(=O)O)=C[C@H]2C(C)(C)C)cc1`, the Potency entry is “inactive”.

Regarding `CC1(c2ccccc2)NC(=O)N(CC(=O)N2CC(=O)Nc3ccccc32)C1=O` (stereo not drawn), the Potency entry was “inactive”.

As for `COc1ccc(S(=O)(=O)N(C)C[C@H]2Oc3ccc(NS(=O)(=O)c4cccs4)cc3CC(=O)N([C@H](C)CO)C[C@H]2C)cc1`, the Potency entry was “inactive”.

Turning to `COc1cc(-c2c(-c3ccc4c(c3)OCO4)noc2C)ccc1F`, the Potency is 20.6 µM (active).

Regarding `OC(c1nc2ccccc2[nH]1)C(O)C(O)C(O)c1nc2ccccc2[nH]1` (stereo not drawn), the Potency result is “inactive”.

As to `Cc1[nH]c2ccccc2c1SCC(=O)Nc1nccs1`, the Potency is 0.651 µM (active).

In the case of `COC(=O)c1c(NC(=O)COc2ccc(Cl)cc2Cl)sc2c1CC(C)(C)NC2(C)C`, the Potency is 3.26 µM (active).

For `O=C(CCN1CCCCC1)N=Nc1c(O)[nH]c2ccccc12`, the Potency was 3.66 µM (active).

As for `CC(NC(=O)COC(=O)c1ccc2ccccc2n1)c1ccccc1` (stereo not drawn), the Potency entry was “inactive”.

For the compound `O=C(CSc1nnc(Nc2ccccc2F)s1)NC1CCCC1`, the Potency entry is “inactive”.

On to `OC(COc1ccc(Br)cc1)CN1CCCC1` (stereo not drawn), for which the Potency result is “inactive”.

On to `CC1CC(C)CN(C(=O)COC(=O)c2ccc3ncsc3c2)C1` (stereo not drawn), for which the Potency entry was “inactive”.

In the case of `CC(C)n1c(-c2cccs2)nc2ccccc21`, the Potency result was “inactive”.

Take `COc1cccc(C(=O)Nc2ccc(N3CCN(C(=O)c4ccco4)CC3)cc2)c1`: the Potency is 20.6 µM (active).

For the compound `N=C1c2ccccc2-c2ccccc21`, the Potency result was “inactive”.

In the case of `COc1cc2c(cc1CNC[C@H]1O[C@@H](n3cnc(C(N)=O)n3)[C@H](O)[C@@H]1O)OCO2`, the Potency entry is “inactive”.

With `CCOc1cc(N2CCOCC2)c(OCC)cc1NC(=O)c1cc(C)nc2ccccc12`, the Potency entry is “inactive”.

`Cc1nc2ccc(NC(=O)c3cccc(S(=O)(=O)N4CCOCC4)c3)cc2s1`: the Potency result was “inactive”.

Turning to `Oc1c(Cl)cc(Cl)c(Cl)c1Cc1c(O)c(Cl)cc(Cl)c1Cl`, the Potency entry was “inactive and 920 nM (active)”.

For `COc1cc(OC)cc(-c2c(C#Cc3ccsc3)c3cc(-c4ccc(SC)cc4)ccc3n2C)c1`, the Potency result was “inactive”.

On to `Cc1cccc(OCc2nnc(SCn3nnc4ccccc4c3=O)o2)c1`, for which the Potency result was “inactive”.

Take `O=c1c2ccccc2ncn1CCc1ccncc1`: the Potency entry is “inactive”.

Consider `C/[N+]([O-])=C\c1ccc([N+](=O)[O-])o1`, for which the Potency entry is “inactive”.

With `Cc1cc(N/N=C\c2ccc(Br)cc2)nc(-n2nc(C)cc2C)n1`, the Potency is 18.4 µM (active).

In the case of `COC(=O)CN(C(=S)Nc1ccc(Cl)cc1)C1CC(=O)N(c2ccc(OC)cc2)C1=O` (stereo not drawn), the Potency entry was “inactive”.

On to `CCCN=C1N(C)C[C@@H]2[C@@H]3C(=O)N(Cc4ccccc4)C(=O)[C@@H]3[C@](C)(C(=O)OC)N12`, for which the Potency result was “inactive”.

`CC(=O)N(O)CCCCCNC(=O)CCC(=O)N(O)CCCCCNC(=O)CCC(=O)N(O)CCCCCNC(=O)CCC(=O)O`: the Potency entry is “inactive”.

As for `O=C(Nc1ccc(NC(=O)c2cccs2)cc1)c1ccc2ccccc2c1`, the Potency result is “inactive”.

For the compound `CCn1c(=O)cc(OCC(=O)NCCCN2CCN(c3cccc(Cl)c3)CC2)c2ccccc21`, the Potency entry was “inactive”.

`COc1ccc2sc(-c3ccc(N(C)C)cc3)c(-c3ccc4cc[nH]c4c3)c2c1`: the Potency is 16.4 µM (active).

`COc1ccccc1NC(=O)/C=C/C(=O)O`: the Potency entry is “inactive”.

As to `O=C(NCc1cccnc1)c1cccnc1Sc1ccc(Cl)cc1`, the Potency entry is “inactive”.

`O=c1oc2ccccc2c(=O)c2ccccc12`: the Potency result was “inactive”.

On to `Cc1cccc(N=C2NC(=O)/C(=C/c3cn(C)c4ccccc34)S2)c1`, for which the Potency is 10.3 µM (active).

As for `Cc1nn(Cc2ccccc2)c(C)c1C(=O)N1CCN(CC(=O)Nc2ccccc2Cl)CC1`, the Potency result is “inactive”.

On to `COc1ccc(C2=NN(C(C)=O)C(c3ccccc3)C2)cc1` (stereo not drawn), for which the Potency entry was “inactive”.

On to `COc1ccc(-c2csc(N3CCN(Cc4ccc5c(c4)OCO5)CC3)n2)cc1`, for which the Potency entry was “inactive”.

As for `c1ccc(-c2c[nH]c(-c3ccccc3)c2)cc1`, the Potency entry was “inactive”.

`Cc1ccnc(NC(=O)c2ccco2)n1`: the Potency entry was “inactive”.

`CN(C(=O)c1cccc(NC(=O)Cc2ccc(NC(=O)C3CCCN(C(=O)C4CCCC4)C3)cc2)c1)C1CCC1` (stereo not drawn): the Potency result was “inactive”.

As to `COc1cc2c(-c3ccc4c(c3)OCO4)c(-c3ccsc3)oc(=O)c2cc1OC`, the Potency entry is “inactive”.

Consider `COc1cc(C=O)c(Br)cc1OCC(=O)NCc1ccccc1`, for which the Potency result was “inactive”.

On to `N#Cc1cccc(NC(=O)COC(=O)c2ccccc2C(=O)c2ccc(Cl)c([N+](=O)[O-])c2)c1`, for which the Potency is 2.91 µM (active).

Take `COc1ccc(-c2cc(C(=O)NCCCN3CCCC3=O)c3ccccc3n2)cc1OC`: the Potency entry was “inactive”.

`CCOc1c(OC)cccc1C(=O)NCC1(c2ccccc2)CCCC1`: the Potency was 20.6 µM (active).

For the origin of these results see PubChem BioAssay AID624296 (National Center for Advancing Translational Sciences (NCATS), 2012).
